A selection: hits, their analogues and other compounds. The true share with any hit is near 3.4%.
HGIII-sPLA2 inh: Blocks human group III sPLA2 activity. Q9NZ20. QFRET BODIPY PC-A2 liposome hydrolysis, fluorescence. inhibition, % at 12.2 µM. 370,000 compounds, 0.56% hits;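 active = inhibition above mean plus 3 SD of compounds lying within the high and low control bounds, cut at about 19% in these data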;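 note: 0% = median of test compound wells and 100% = no enzyme DMSO wells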
proKLK7 act: proKLK7 (human) activation, primary screen; purified proKLK7, EDANS-DABCYL substrate fluorescence; 100% is mature enzyme control, 0% vehicle; activation, % at 7 µM; 370,000 compounds, 0.9% hits;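 active = activation above the mean of all tested compounds plus 3 SD, computed per campaign excluding outliers beyond control limits, cut at about 13% in these data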
ADAM17 inh: inhibits human ADAM17. inhibition, % at 6.95 µM. P78536. recombinant ADAM17, EDANS/DABCYL FRET peptide cleavage. 370,000 compounds, 0.83% hits;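 active = inhibition above the mean of compounds lying between control limits plus 3 SD, set per campaign, cut at about 8.5% in these data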;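 note: 0% = DMSO-only wells as the low control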
ADAM10 inh: inhibitors of human ADAM10. recombinant ADAM10, EDANS/DABCYL FRET peptide cleavage, 3 h. inhibition, % at 7 µM. O14672. AID 720582. 370,000 compounds, 0.62% hits;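 active = inhibition above a per-campaign cutoff equal to the mean of compounds falling between control-based bounds plus 3 SD, cut at about 20% in these data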;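 note: 0% = DMSO wells while the 100% control is not disclosed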
NRP1-CendR mod: NRP-1/CendR interaction modulation. inhibition, % at 25 µM. FAM-RPARPAR peptide binding to NRP-1, fluorescence polarization. 360,000 compounds, 0.85% hits. O14786;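 active = inhibition or corrected inhibition above about 18%, plus a signal ratio from 0.5 to 1.5, limit read from the data, passing the limit was not always enough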
Target sequence (O14786 whole entry, looked up): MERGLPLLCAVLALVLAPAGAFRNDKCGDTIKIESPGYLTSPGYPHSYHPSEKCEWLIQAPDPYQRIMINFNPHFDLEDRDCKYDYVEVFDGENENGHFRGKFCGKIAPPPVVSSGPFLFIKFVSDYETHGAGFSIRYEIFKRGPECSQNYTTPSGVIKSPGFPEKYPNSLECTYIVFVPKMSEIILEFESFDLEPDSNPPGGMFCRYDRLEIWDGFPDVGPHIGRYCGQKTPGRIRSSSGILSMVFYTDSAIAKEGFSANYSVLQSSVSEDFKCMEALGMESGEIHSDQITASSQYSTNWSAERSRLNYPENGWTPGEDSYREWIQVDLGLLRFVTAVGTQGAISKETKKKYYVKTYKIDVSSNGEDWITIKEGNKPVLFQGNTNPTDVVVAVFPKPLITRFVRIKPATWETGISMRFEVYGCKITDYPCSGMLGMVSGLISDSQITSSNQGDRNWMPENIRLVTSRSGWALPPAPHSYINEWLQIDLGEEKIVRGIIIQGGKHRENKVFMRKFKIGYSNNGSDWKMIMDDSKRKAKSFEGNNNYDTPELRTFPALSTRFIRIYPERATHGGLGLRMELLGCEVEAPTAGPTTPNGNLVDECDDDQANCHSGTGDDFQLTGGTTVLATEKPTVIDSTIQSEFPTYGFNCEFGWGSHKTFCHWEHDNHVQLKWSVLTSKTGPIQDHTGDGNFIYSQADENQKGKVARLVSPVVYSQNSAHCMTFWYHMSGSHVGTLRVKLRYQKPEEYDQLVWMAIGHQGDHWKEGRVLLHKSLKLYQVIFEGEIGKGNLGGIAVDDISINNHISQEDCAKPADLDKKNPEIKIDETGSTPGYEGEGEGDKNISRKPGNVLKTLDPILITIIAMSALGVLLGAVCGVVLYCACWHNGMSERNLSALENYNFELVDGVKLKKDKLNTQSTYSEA
sPLA2 confirm: human GIII-sPLA2 inhibition, confirmation | shares compounds with HGIII-sPLA2 inh | recombinant hGIII-sPLA2, BODIPY PC-A2 QFRET fluorescence | inhibition, % at 12.2 µM | 2,000 compounds, 34% hits | AID 743280;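 active = mean inhibition across triplicates above the hit cutoff set in the earlier primary screen, cut at about 19% in these data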;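 note: 0% = enzyme with DMSO and 100% = DMSO wells lacking enzyme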
BODIPY interf: optically interferes with 535nm fluorescence in sPLA2 counter-screen; shares compounds with HGIII-sPLA2 inh; BODIPY FL product fluorescence interference, QFRET; inhibition, % at 12.2 µM; 2,000 compounds, 8.5% hits;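 active = average inhibition above the solvent-only control mean plus 3 SD, cut at about 6% in these data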;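 note: 0% = DMSO with substrate plus product and 100% = DMSO with substrate alone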
535nm interf DR: 535nm optical interference dose response, HGIII-sPLA2 counter-screen. AID 743455. 240 tested, under 10 active. IC50, µM. shares compounds with HGIII-sPLA2 inh. BODIPY FL product fluorescence interference, cell-free;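 active = IC50 at or below 10 µM; inactive = IC50 above 10 µM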
Active calls of the source: *; i = inactive; . = not tested or not shown.

SMILES	HGIII-sPLA2 inh	proKLK7 act	ADAM17 inh	ADAM10 inh	NRP1-CendR mod	sPLA2 confirm	BODIPY interf	others
CC1(c2nnnn2C2CCCCC2)CCCC(=O)N1CCc1ccc(O)cc1 (centres undefined)	2	0	-4	-1	.	.	.
COc1ccc2[nH]c(N=Nc3ccccc3C)c(O)c2c1	25*	1	-2	-8	-12	10	2
CC1(C)CC(=O)C=C(Nc2ccc(Br)cn2)C1	21*	0	-6	4	8	2	-8
CC[C@@]12C(=O)N(c3cccc(F)c3)C(=O)N1[C@H](c1ccc(F)cc1)[C@@H]1C(=O)N(C3CCCCC3)C(=O)[C@@H]12	.	.	.	.	19	.	.
COc1cnc(-c2ccccn2)nc1Oc1cccc(C(F)(F)F)c1	21*	0	-1	-13	-4	8	-16
COC(=O)[C@]12C[C@H](CC(=O)N3CCSCC3)C(=O)N(Cc3ccc(Cl)cc3Cl)C1=C[C@H](C1CCCC1)O[C@@H]2C	-6	0	1	8	.	.	.
O=[N+]([O-])c1ccccc1/C=N/n1c(-c2ccccc2)n[nH]c1=S	20*	0	5	3	2	29*	1
Cc1cc(C)c(-c2c(O)c3c(n(C)c2=O)CC(C)(C)CC3=O)c(C)c1	21*	0	4	-3	1	-4	-2
c1ccc(C2(CN3CCNC[C@H]3Cc3cccc4ccccc34)CC2)cc1	23*	0	2	-6	-4	6	-40
CC(=O)C1=C(O)C(=O)N(C)C1c1ccccc1[N+](=O)[O-] (centres undefined)	25*	-1	-24	-51	4	-1	-2
COc1ccccc1CNC(=O)CCN1C(=O)c2ccccc2C1=O	8	0	-5	2	-1	.	.
O=C(COc1ccccc1O)NCCN1CCOCC1	20*	0	-4	-9	12	12	-2
Cc1ccc(-n2c(=S)[nH]c3c(oc4ccccc43)c2=O)cc1	25*	0	-6	0	-4	5	-3
CCN(CC)C(=O)CC[C@H]1CC[C@]2(CCCN(C(=O)C3CCCC3)C2)O1	13	0	-3	-8	.	.	.
c1ccc(-c2c[nH]c3cccc(C4CCCCC4)c23)cc1	-31	0	-1	-6	.	.	.
CCCCNC(=O)C1c2ccccc2OCC(=O)N1CC(F)(F)F (centres undefined)	20*	0	0	-21	-25	-5	-6
CCCCn1c(/C=N/Nc2nc3ccccc3[nH]2)nc2ccccc21	35*	-2	3	-1	-3	31*	-18
Cc1cc2n(n1)C(c1sccc1C)Nc1ccccc1-2 (centres undefined)	1	0	-23	-82	-2	.	.
CCNC(=S)NNC(=S)NCc1ccccc1	21*	0	-1	-7	-2	39*	-3	535nm interf DR=>122
Cc1cc(C)nc(NC(=S)Nc2ccc(F)cc2F)c1	7	0	-6	-3	0	.	.
COc1ccc(OC)c(NC(=O)CCCN2C(=S)NC(C)(C)CC2C)c1 (centres undefined)	18	0	-2	-1	-4	.	.
COc1cc(-c2coc3c(C(=O)NCc4ccccc4)cccc23)ccc1O	-3	0	1	12	-8	.	.
CN(C)c1ccc(NC(=O)Nc2ccc3c(c2)c(=O)n(C)n3Cc2ccccc2)cc1	9	-1	-48	-179	-1	.	.
[O-][N+]1=c2ccc(Nc3ccccc3)cc2=NC12CCCCC2	12	1	1	0	0	.	.
CCc1nc2c(OCc3ccccc3C)cccn2c1N(C)C(=O)CC(C)C	-8	0	1	2	-3	.	.
SMILES	HGIII-sPLA2 inh	proKLK7 act	ADAM17 inh	ADAM10 inh	NRP1-CendR mod	sPLA2 confirm	BODIPY interf	others
Cc1c(C(=O)NNC(=S)Nc2cccc(Cl)c2)nnn1-c1ccccc1	31*	0	2	6	-2	34*	9.3*
NC(=S)NNC(=O)C12CC3CC(CC(C3)C1)C2	21*	0	-7	-4	0	9	0
CC(COc1cccc(Br)c1)CN1CCC(C(O)(c2ccccc2)c2ccccc2)CC1 (centres undefined)	-11	0	5	10	.	.	.
COc1ccc(/C=C2\OC(=O)c3c(OC)cccc32)cc1OC	-4	-119	-321	i	10	.	.
COC(=O)[C@]12C[C@H](CC(=O)NCc3cccc4ccccc34)C(=O)N(CCc3ccc(OC)c(OC)c3)C1=C[C@H](COCc1ccccc1)O[C@@H]2C	-16	0	4	13	.	.	.
CN(C)C(CNC(=O)c1cnc(Cl)c(Cl)c1)c1ccccc1 (centres undefined)	21*	0	-11	2	4	-3	-10
Cc1ccc(S(=O)(=O)NN2C(=O)c3ccccc3NC2c2ccccc2O)cc1 (centres undefined)	3	3	-17	-53	10	.	.
COc1ccccc1N(CC(=O)Nc1cccc(C(F)(F)F)c1)S(C)(=O)=O	-10	0	-1	3	6	.	.
CC12C=CC(C)(C3C(=O)NC(=O)C31)C1C3C(=O)NC(=O)C3C12 (centres undefined)	6	0	1	2	.	.	.
COc1cc2c(cc1OC)C(c1ccccc1)=NCC2	27*	6	-4	-8	10	0	-11
CC(C)[C@@H]1C(=O)N[C@H](Cc2cn(S(=O)(=O)c3ccccc3)c3ccccc23)C(=O)N1C	-5	.	-5	-6	.	.	.
CCCC[C@@H]1C(=O)N2N=Cc3cc(C)c(C)cc3[C@H]2N2N=Cc3cc(C)c(C)cc3[C@@H]12	20*	0	0	-1	.	-6	-23
CCc1cc2c(=O)[nH]c(COC)nc2s1	19*	0	-4	-2	-5	2	-5
Cc1ccc(C(=O)Nc2nc(-c3ccccn3)cs2)o1	7	0	-7	-10	-1	.	.
O=C(NNC(=S)Nc1ccc(Cl)cc1Cl)c1ccc(N2CCOCC2)c([N+](=O)[O-])c1	24*	0	4	7	-3	28*	12*
COc1cc(OC)cc(C(=O)N2CCCc3ccccc32)c1	20*	0	4	-9	4	-1	-16
COc1ccc(NC(=O)NNC(=O)c2ccc3ccccc3c2O)cc1OC	28*	-1	-161	-486	-11	28*	1	535nm interf DR=>122
O=C(NC1CCCCC1)c1cc2ccccc2cc1O	-30	-9	-4	-8	-1	.	.
Cc1ccc(-c2nc3ncccn3c2NC(=O)c2ccccc2)cc1	7	6	-113	-324	.	.	.
CC(=O)NC(c1ccc(Cl)cc1)c1ccc2cccnc2c1O (centres undefined)	8	0	7	7	0	.	.
Cc1ccc(-c2nn(-c3ccccc3)cc2C=C2SC(=S)N(CCS(=O)(=O)O)C2=O)cc1	-70	-1	1	11	-116	.	.

Source: PubChem BioAssay (several laboratories)
